# According to PubChem BioAssay AID1878 (Sanford-Burnham Center for Chemical Genomics, 2009):
# The campaign covered roughly 1,000 compounds. About 200 (20%) were called active. These entries were drawn from the full list. Results with a measured potency or affinity are listed apart. A number with no mark means an inactive call. Rule as the data show it: active = inhibition above about 55%; inactive = the rest.
# Target: Dual specificity protein phosphatase 3 (Homo sapiens) (UniProt P51452)
# Test: VHR1 phosphatase inhibitors, biochemical (AID 1878)
# Details: recombinant VHR phosphatase, fluorogenic substrate; at 13.3 µM; hits give high values
# Sequence of Dual specificity protein phosphatase 3 (Homo sapiens) (P51452 whole entry, looked up): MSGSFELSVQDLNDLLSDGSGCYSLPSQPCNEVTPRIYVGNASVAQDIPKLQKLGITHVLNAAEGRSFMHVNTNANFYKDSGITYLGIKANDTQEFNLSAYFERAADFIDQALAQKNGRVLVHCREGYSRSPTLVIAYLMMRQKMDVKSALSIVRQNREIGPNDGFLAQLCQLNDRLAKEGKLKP
row,SMILES,inhibition
1,O=C(O)CCCCC1CCSS1 (configuration not stated),97.7% (active)
2,CCN(CC)CCCNC(=O)c1ccc(CS(=O)(=O)c2ccccc2OC)o1,-2.3%
3,CC(=O)NCCC(=O)N(C)CC1CCN(CCc2cccc(C(F)(F)F)c2)CC1,-21.4%
4,CC(C)c1nn2c(=O)cc(COc3cccc(NC(=O)c4ccco4)c3)nc2s1,10.3%
5,COc1ccc2c(c1)C(=NNC(=O)c1ccccn1)c1cc(OC)ccc1-2,99.3% (active)
6,CCc1ccc(-c2cc(C(=O)NN3CCOCC3)c3ccccc3n2)s1,-11.9%
7,CN(CCCNC(=O)CCc1cn(C)c2ccccc12)C1CCCCC1,-3.3%
8,CCOc1ccc(C2NC(=O)c3ccccc3O2)cc1OC (configuration not stated),-17.6%
9,COc1ccc(N(C(=O)c2snc(C(N)=O)c2N)C(C(=O)NC2CCCC2)c2ccc(F)cc2)c(OC)c1 (configuration not stated),-0.8%
10,O=C(Nc1cccc2cccnc12)c1cccc(Cl)c1,2.2%
11,COc1ccc(C)c(NC(=O)NCCc2cnc[nH]2)c1,7.6%
12,Cn1c2ccccc2c(=O)c2ccc(C#Cc3ccccn3)cc21,75.5% (active)
13,Oc1cccc2ccc(/C=C/c3ccccc3Cl)nc12,-3.4%
14,Clc1nccnc1N/N=C/c1ccc(Br)cc1,1.6%
15,O=C(NC(=S)Nc1ccccn1)c1ccc(-c2ccccc2)cc1,0.9%
16,O=C(N=C1SC2CS(=O)(=O)CC2N1c1ccc(F)cc1F)C1CC1 (configuration not stated),-8.3%
17,O=C(Nc1ccccc1F)N1CCc2ccccc2C1,-0.6%
18,CC(C)CCNC(=O)CN(C(=O)CCC(=O)Nc1ccccn1)c1ccc2c(c1)OCCO2,5.2%
19,COc1ccc(CNCC(O)(c2ccccc2)c2ccc(F)cc2)cc1OC (configuration not stated),13%
20,O=C(N/N=C/c1cccnc1)c1cccc(NC(=O)c2ccc(Cl)cc2)c1,92.9% (active)
21,O=C(Cn1c(=O)c2c3c(sc2n(Cc2ccccc2)c1=O)CCCC3)NCCO,-0.2%
22,Cc1cc(NC(=O)C2CCCCC2)ncc1NC(=O)c1ccccn1,9%
23,O=C(CNCCc1ccccc1)Nc1ccc(C(=O)N2CCCCC2)cc1,3.1%
24,O=[N+]([O-])c1cccc2c([As](=O)(O)O)cccc12,0.9%

row,SMILES,inhibition
1,COc1cc(/C=N/n2c(C)nc3ccccc3c2=O)ccc1O,16.3%
2,CC(C)(C)CN1CCN(Cc2c[nH]c3ccccc23)CC1CCO (configuration not stated),-9.5%
3,COc1cc(/C=C2/C(=O)N(c3cccc(Br)c3)N=C2C)cc(OC)c1O,6.8%
4,O=C(CCNS(=O)(=O)c1ccccc1)N1CCCCCC1,7.7%
5,COc1cc(C2Nc3ccccc3NC3=C2C(=O)CC(C)(C)C3)cc(OC)c1OC (configuration not stated),-7.9%
6,COCCn1c(SCC(=O)Nc2cccc(C)n2)nnc1-c1ccco1,3.1%
7,O=C(COc1ccccc1)Nc1ccncc1Cl,8.7%
8,CC1CCCN(CCCNC(=O)C2CC(=O)N(CCc3ccccc3)C2)C1 (configuration not stated),-5.4%
9,COc1ccc(OC)c(NC(=O)Cc2coc3ccc4ccccc4c23)c1,-4.5%
10,O=[N+]([O-])c1cccc(S(=O)(=O)N2CCN(c3ccccn3)CC2)c1,-9.5%
11,COc1ccc(-c2nnc(SC(C)C(=O)NNC(=O)c3ccc(C)cc3)o2)cc1 (configuration not stated),-2.9%
12,O=C(CSc1ccc2ccccc2n1)Nc1nsc(-c2ccc(Cl)cc2)n1,80% (active)
13,CC1CCN(CCCNC(=O)C2CC(=O)N(CCc3ccccc3)C2)CC1 (configuration not stated),-14.3%
14,O=C(CN1C(=O)S/C(=C\c2ccc(-c3cc(C(=O)O)ccc3Cl)o2)C1=O)Nc1ccc2c(c1)OCO2,91.9% (active)
15,Cc1ccc(OCCCCN2CCCCC2)c(C)c1,5.4%
16,Cc1ccc(NC(=O)C2CCN(C(=O)c3ccco3)CC2)cc1,-5.8%
17,OCCC1CN(Cc2ccc(F)cc2)CCN1CCc1ccccc1 (configuration not stated),-5.4%
18,Cc1occc1C(=O)N1CCCC(CCC(=O)NCc2ccc(F)c(F)c2)C1 (configuration not stated),-8.6%
19,CCNC(=O)c1cc(Br)ccc1Cl,-8.7%
20,Clc1ccc(Cl)c(OCCCCN2CCCCC2)c1,-4.8%
21,Cc1ccc2nc(NC(=O)CCCc3nc4ccccc4s3)sc2c1,-0.6%
22,CC(=O)c1cccc(CN2CCC(CO)(CCOc3ccccc3)CC2)c1,-26.7%
23,CCOc1ccc(N(C)C(=O)CCc2nnc3ccc(N4CCOCC4)nn23)cc1,-3.3%
